# Laboratory results reported in the supplement of paper PMC7411640.
# Where a name gives a salt, the structure may show the parent alone.
# Test system: MDA-MB-468
# Test: phospho-S6 immunofluorescence (DAPI-normalised), per-plate z-score; higher = higher phospho-S6 signal (less pathway suppression)
# Details: 24 h
# Method: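 GPCR-targeted compound library (MedChemExpress HY-L006) tested on MDA-MB-468 PTEN-null TNBC cells in 384-well plates at 0.1, 1 or 10 uM, combined with vehicle, GDC0941 450 nM or lapatinib 1 uM, for 24 h. Phospho-S6 (S240/244) immunofluorescence normalised to DAPI and expressed as a per-plate z-score; values are the mean of biological triplicates.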
structure (smiles),measurement,setting,value
CCCCCCCCOc1ccccc1C(=O)Nc1ccc(C(=O)OCC[N+](C)(CC)CC)cc1 [Otilonium (bromide)] (compound 10 µM),phospho-S6 immunofluorescence (z-score),co-treatment: GDC0941 450 nM,-1.43
same,phospho-S6 immunofluorescence (z-score),co-treatment: lapatinib 1 uM,2.8
same,phospho-S6 immunofluorescence (z-score),co-treatment: vehicle,0.94
COC(=O)[C@H]1[C@H]2C[C@H]3c4[nH]c5ccccc5c4CCN3C[C@H]2CC[C@@H]1O [Rauwolscine (hydrochloride)] (compound 10 µM),phospho-S6 immunofluorescence (z-score),co-treatment: GDC0941 450 nM,0.42
same,phospho-S6 immunofluorescence (z-score),co-treatment: lapatinib 1 uM,0.38
same,phospho-S6 immunofluorescence (z-score),co-treatment: vehicle,-0.22
Clc1ccc2nsnc2c1NC1=NCCN1 [Tizanidine (hydrochloride)] (compound 10 µM),phospho-S6 immunofluorescence (z-score),co-treatment: GDC0941 450 nM,1.42
same,phospho-S6 immunofluorescence (z-score),co-treatment: lapatinib 1 uM,-0.07
same,phospho-S6 immunofluorescence (z-score),co-treatment: vehicle,0.54
O=C(CN1C(=O)C2(CCCC2)NC[C@H]1c1cc(F)cc(F)c1)Nc1ccc2c(c1)C[C@@]1(C2)C(=O)Nc2ncccc21 [MK-3207 (Hydrochloride)] (compound 10 µM),phospho-S6 immunofluorescence (z-score),co-treatment: GDC0941 450 nM,-0.51
same,phospho-S6 immunofluorescence (z-score),co-treatment: lapatinib 1 uM,-0.06
same,phospho-S6 immunofluorescence (z-score),co-treatment: vehicle,-0.48
Clc1cccc(COc2cncc(N3CCNCC3)n2)c1 (compound 10 µM),phospho-S6 immunofluorescence (z-score),co-treatment: GDC0941 450 nM,-1.03
same,phospho-S6 immunofluorescence (z-score),co-treatment: lapatinib 1 uM,-4.09
same,phospho-S6 immunofluorescence (z-score),co-treatment: vehicle,0.21
COc1cc2nc(N(C)CCCNC(=O)C3CCCO3)nc(N)c2cc1OC (configuration not stated) [Alfuzosin] (compound 10 µM),phospho-S6 immunofluorescence (z-score),co-treatment: GDC0941 450 nM,0.81
same,phospho-S6 immunofluorescence (z-score),co-treatment: lapatinib 1 uM,0.71
same,phospho-S6 immunofluorescence (z-score),co-treatment: vehicle,-0.19
COc1ccc2c(c1)c(CC(=O)N1CCOCC1)c(C)n2C(=O)c1ccc(Cl)cc1 (compound 10 µM),phospho-S6 immunofluorescence (z-score),co-treatment: GDC0941 450 nM,-3.35
same,phospho-S6 immunofluorescence (z-score),co-treatment: lapatinib 1 uM,-6.12
same,phospho-S6 immunofluorescence (z-score),co-treatment: vehicle,-6.12
CC(ONC(=O)c1cc(C(F)(F)F)cc(C(F)(F)F)c1)C(=O)Nc1ccc(Cl)cc1 (configuration not stated) (compound 10 µM),phospho-S6 immunofluorescence (z-score),co-treatment: GDC0941 450 nM,-3.03
same,phospho-S6 immunofluorescence (z-score),co-treatment: lapatinib 1 uM,-1.73
same,phospho-S6 immunofluorescence (z-score),co-treatment: vehicle,-2.5
NCCc1c[nH]cn1 [Histamine (phosphate)] (compound 10 µM),phospho-S6 immunofluorescence (z-score),co-treatment: GDC0941 450 nM,-0.41
same,phospho-S6 immunofluorescence (z-score),co-treatment: lapatinib 1 uM,-0.13
same,phospho-S6 immunofluorescence (z-score),co-treatment: vehicle,0.1
CC1(C)O[C@@H]2[C@@H](CO[C@@]3(COS(N)(=O)=O)OC(C)(C)O[C@@H]23)O1 [Topiramate] (compound 10 µM),phospho-S6 immunofluorescence (z-score),co-treatment: GDC0941 450 nM,-0.24
same,phospho-S6 immunofluorescence (z-score),co-treatment: lapatinib 1 uM,0.19
same,phospho-S6 immunofluorescence (z-score),co-treatment: vehicle,-0.31
CC(C)N(CC[C@H](c1ccccc1)c1cc(CO)ccc1O)C(C)C [(R)-5-Hydroxymethyl Tolterodine] (compound 10 µM),phospho-S6 immunofluorescence (z-score),co-treatment: GDC0941 450 nM,0.35
same,phospho-S6 immunofluorescence (z-score),co-treatment: lapatinib 1 uM,0.44
same,phospho-S6 immunofluorescence (z-score),co-treatment: vehicle,0.11
COc1ccc(N2CCOCC2)c2sc(NC(=O)N3CCC(C)(O)CC3)nc12 [Tozadenant] (compound 10 µM),phospho-S6 immunofluorescence (z-score),co-treatment: GDC0941 450 nM,0.02
same,phospho-S6 immunofluorescence (z-score),co-treatment: lapatinib 1 uM,0.77
same,phospho-S6 immunofluorescence (z-score),co-treatment: vehicle,0.82
CNC[C@H](O)c1ccc(O)c(O)c1 [L-Epinephrine (Bitartrate)] (compound 10 µM),phospho-S6 immunofluorescence (z-score),co-treatment: GDC0941 450 nM,0.93
same,phospho-S6 immunofluorescence (z-score),co-treatment: lapatinib 1 uM,2.5
same,phospho-S6 immunofluorescence (z-score),co-treatment: vehicle,-0.23
CN(C)CCc1c[nH]c2ccc(CS(=O)(=O)N3CCCC3)cc12 [Almotriptan (malate)] (compound 10 µM),phospho-S6 immunofluorescence (z-score),co-treatment: GDC0941 450 nM,0.95
same,phospho-S6 immunofluorescence (z-score),co-treatment: lapatinib 1 uM,0.57
same,phospho-S6 immunofluorescence (z-score),co-treatment: vehicle,0.38
NC(=O)NC1NC(=O)NC1=O (configuration not stated) [Allantoin] (compound 10 µM),phospho-S6 immunofluorescence (z-score),co-treatment: GDC0941 450 nM,0.67
same,phospho-S6 immunofluorescence (z-score),co-treatment: lapatinib 1 uM,0.13
same,phospho-S6 immunofluorescence (z-score),co-treatment: vehicle,-0.01
C[N+]1(C)[C@@H]2CC[C@H]1C[C@@H](OC(=O)C(O)c1ccccc1)C2 (some centres not stated) [Homatropine (methylbromide)] (compound 10 µM),phospho-S6 immunofluorescence (z-score),co-treatment: GDC0941 450 nM,0.87
same,phospho-S6 immunofluorescence (z-score),co-treatment: lapatinib 1 uM,1.2
same,phospho-S6 immunofluorescence (z-score),co-treatment: vehicle,1.2
CN(C)CCOC(c1ccccc1)c1ccccc1 [Diphenhydramine (hydrochloride)] (compound 10 µM),phospho-S6 immunofluorescence (z-score),co-treatment: GDC0941 450 nM,-0.32
same,phospho-S6 immunofluorescence (z-score),co-treatment: lapatinib 1 uM,-0.09
same,phospho-S6 immunofluorescence (z-score),co-treatment: vehicle,0.32
CN(C)CCc1c[nH]c2ccc(Cn3cncn3)cc12 [Rizatriptan (benzoate)] (compound 10 µM),phospho-S6 immunofluorescence (z-score),co-treatment: GDC0941 450 nM,-1.62
same,phospho-S6 immunofluorescence (z-score),co-treatment: lapatinib 1 uM,0.19
same,phospho-S6 immunofluorescence (z-score),co-treatment: vehicle,-1.1
CC(C)(C)C1CCC(N(Cc2ccc(C(=O)NCCC(=O)O)cc2)C(=O)Nc2ccc(OC(F)(F)F)cc2)CC1 (configuration not stated) (compound 10 µM),phospho-S6 immunofluorescence (z-score),co-treatment: GDC0941 450 nM,-3.4
same,phospho-S6 immunofluorescence (z-score),co-treatment: lapatinib 1 uM,-4.75
same,phospho-S6 immunofluorescence (z-score),co-treatment: vehicle,-1.64
CC(C)(Cc1ccc2ccccc2c1)NC[C@@H](O)COc1cccc(Cl)c1C#N [NPS-2143 (hydrochloride)] (compound 10 µM),phospho-S6 immunofluorescence (z-score),co-treatment: GDC0941 450 nM,-6
same,phospho-S6 immunofluorescence (z-score),co-treatment: lapatinib 1 uM,-12.2
same,phospho-S6 immunofluorescence (z-score),co-treatment: vehicle,-9.7
CN(C)CCOC(c1ccccc1)c1ccccc1.Cn1c(=O)c2[nH]c(Cl)nc2n(C)c1=O [Dimenhydrinate] (compound 10 µM),phospho-S6 immunofluorescence (z-score),co-treatment: GDC0941 450 nM,-1.22
same,phospho-S6 immunofluorescence (z-score),co-treatment: lapatinib 1 uM,0.01
same,phospho-S6 immunofluorescence (z-score),co-treatment: vehicle,-0.02
CN(C)N(C)C(=O)[C@@]1(Cc2ccccc2)CCCN(C(=O)[C@@H](Cc2c[nH]c3ccccc23)NC(=O)C(C)(C)N)C1 [Anamorelin (hydrochloride)] (compound 10 µM),phospho-S6 immunofluorescence (z-score),co-treatment: GDC0941 450 nM,-1.14
same,phospho-S6 immunofluorescence (z-score),co-treatment: lapatinib 1 uM,-0.96
same,phospho-S6 immunofluorescence (z-score),co-treatment: vehicle,-0.1
CCCC(=O)Nc1ccc(OCC(O)CNC(C)C)c(C(C)=O)c1 (configuration not stated) [Acebutolol (hydrochloride)] (compound 10 µM),phospho-S6 immunofluorescence (z-score),co-treatment: GDC0941 450 nM,1.02
same,phospho-S6 immunofluorescence (z-score),co-treatment: lapatinib 1 uM,0.15
same,phospho-S6 immunofluorescence (z-score),co-treatment: vehicle,-0.08
C[C@]12C=CC(=O)C=C1CC[C@H]1[C@@H]3C[C@@H](O)[C@](O)(C(=O)CO)[C@@]3(C)C[C@H](O)[C@@]12F [Triamcinolone] (compound 10 µM),phospho-S6 immunofluorescence (z-score),co-treatment: GDC0941 450 nM,0.04
same,phospho-S6 immunofluorescence (z-score),co-treatment: lapatinib 1 uM,0.82
same,phospho-S6 immunofluorescence (z-score),co-treatment: vehicle,0.94
